A short description of experiment [1]: NCI Yeast Anticancer Drug Screen. Data for the rad50 strain (AID 155).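 Note: 0% = growth of vehicle-only cultures of the same strain.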 As to conditions: S. cerevisiae rad50 strain growth inhibition, active compounds read high. In short, it runs like this:
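A DNA repair-deficient yeast mutant serves as the test organism; compound-induced growth inhibition is calculated against vehicle-treated cells.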

Experiment [2] is described as follows: NCI Yeast Anticancer Drug Screen. Data for the mec2-1 strain (AID 157). As to conditions: S. cerevisiae mec2-1 strain, active compounds read high. In short, it runs like this: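 Growth inhibition is read against vehicle-treated controls after compound exposure of the mec2-1 yeast strain, which is defective in DNA damage repair or cell cycle control.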
Experiment [3] can be described thus: NCI Yeast Anticancer Drug Screen. Data for the sgs1 mgt1 strain (AID 161).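 Note: 0% = growth of cultures given vehicle only.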 As to conditions: S. cerevisiae sgs1 mgt1 strain, active compounds read high. A digest of the protocol:
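Percent growth inhibition was derived by comparing compound-exposed mutant yeast with vehicle-exposed cultures. The strain carries alterations in DNA damage repair.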

The nature of experiment [4]: NCI Yeast Anticancer Drug Screen. Data for the cln2 rad14 strain (AID 165).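 Note: 0% = growth equal to vehicle treated cultures.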 As to conditions: S. cerevisiae cln2 rad14 strain, active compounds read high. In short, it runs like this: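 Growth inhibition, relative to vehicle-treated controls, is the read-out. The test organism is a yeast strain with defined genetic alterations, cln2 rad14.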
Experiment [5] can be described thus: NCI Yeast Anticancer Drug Screen. Data for the bub3 strain (AID 167). As to conditions: S. cerevisiae bub3 mutant strain, active compounds read high. A digest of the protocol: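 Inhibition values come from growth of compound-treated mutant yeast normalised to vehicle-treated controls.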
The nature of experiment [6]: NCI Yeast Anticancer Drug Screen. Data for the mlh1 rad18 strain (AID 175). As to conditions: S. cerevisiae mlh1 rad18 strain growth inhibition, active compounds read high. In short, it runs like this: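 Cells of a genetically altered yeast strain, deficient in DNA damage repair, were treated with compound. Their growth was then compared with that of vehicle-treated cultures to give inhibition.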

The mark [7] stands for this setting: at 5.0 µM (retest, dose inferred, filed as 0.5).
Setting [8] is: at 50.0 µM (retest, dose inferred, filed as 5.0).

The panel holds about 79,000 compounds, 15% with a hit somewhere; the sample as a whole holds those more often. Unmarked numbers belong to inactive results. The source made the active and inactive calls. Cut-off read from the data, not from the text of the source: active = growth inhibition above about 70%; inactive = the rest.

Among the data in PubChem BioAssay (NCI) are growth inhibition values, retold here.

For the molecule `CCCCC#CCCOC(=O)C#CCCCC`, the growth inhibition was 1% in experiment [1] (setting [7]); 6% in experiment [1] (setting [8]); 30% in experiment [1] (at 50.0 µM); 1% in experiment [2] (setting [7]); 4% in experiment [2] (setting [8]); 28.2% in experiment [2] (at 50.0 µM). The growth inhibition in experiment [3] (setting [7]) is 3%; in experiment [3] (setting [8]) it was 7%; in experiment [3] (at 50.0 µM), -0.85%; in experiment [4] (setting [7]) it was 8%; in experiment [4] (setting [8]) it was 9%; in experiment [4] (at 50.0 µM) it was 92% (active). The growth inhibition in experiment [5] (setting [7]) was 3%; in experiment [5] (setting [8]) it was 12%; in experiment [5] (at 50.0 µM), -21.3%; in experiment [6] (setting [7]) it was 0%; in experiment [6] (setting [8]), 3%; in experiment [6] (at 50.0 µM), 3.25%.
Take `CCCCCc1cccc(CC(=O)OCC)n1`: the growth inhibition in experiment [1] (setting [7]) is -161%; in experiment [1] (setting [8]), -149%; in experiment [1] (at 50.0 µM), -14.7%; in experiment [2] (setting [7]), -50%; in experiment [2] (setting [8]), -57%; in experiment [2] (at 50.0 µM) it was -15.3%. The growth inhibition in experiment [3] (setting [7]) is -66%; in experiment [3] (setting [8]), -69%; in experiment [3] (at 50.0 µM), -12.7%; in experiment [4] (setting [7]) it was -58%; in experiment [4] (setting [8]), -80%; in experiment [4] (at 50.0 µM), 26.9%. In addition, the growth inhibition in experiment [5] (setting [7]) was -66%; in experiment [5] (setting [8]) it was -42%; in experiment [5] (at 50.0 µM), -12.3%; in experiment [6] (setting [7]), -127%; in experiment [6] (setting [8]), -132%; in experiment [6] (at 50.0 µM), -6.15%.
As for `Cc1ccc(NC(=S)SCc2ccc3c(c2)OCO3)cc1Br`, the growth inhibition in experiment [1] (setting [7]) was 46%; in experiment [1] (setting [8]), 96% (active); in experiment [1] (at 50.0 µM) it was 89.8% (active); in experiment [2] (setting [7]), 29%; in experiment [2] (setting [8]), 98% (active); in experiment [2] (at 50.0 µM) it was 91.8% (active). Moreover, the growth inhibition in experiment [3] (setting [7]) was 55%; in experiment [3] (setting [8]), 98% (active); in experiment [3] (at 50.0 µM), 91.9% (active); in experiment [4] (setting [7]), 52%; in experiment [4] (setting [8]), 98% (active); in experiment [4] (at 50.0 µM) it was 88.5% (active). The growth inhibition is 58% in experiment [5] (setting [7]); 99% (active) in experiment [5] (setting [8]); 91% (active) in experiment [5] (at 50.0 µM); 36% in experiment [6] (setting [7]); 97% (active) in experiment [6] (setting [8]); 89.8% (active) in experiment [6] (at 50.0 µM).
With `Cc1nc2c(O)c3c(c(O)c2nc1C)C1C=CC3CC1`, the growth inhibition in experiment [1] (setting [7]) is 30%; in experiment [1] (setting [8]), 83% (active); in experiment [1] (at 50.0 µM), 64%; in experiment [2] (setting [7]) it was 16%; in experiment [2] (setting [8]), 89% (active); in experiment [2] (at 50.0 µM), 66.2%. The growth inhibition in experiment [3] (setting [7]) is 30%; in experiment [3] (setting [8]), 84% (active); in experiment [3] (at 50.0 µM), 77.5% (active); in experiment [4] (setting [7]), 22%; in experiment [4] (setting [8]), 30%; in experiment [4] (at 50.0 µM) it was 14.2%. Moreover, the growth inhibition was 39% in experiment [5] (setting [7]); 91% (active) in experiment [5] (setting [8]); 84.7% (active) in experiment [5] (at 50.0 µM); 20% in experiment [6] (setting [7]); 82% (active) in experiment [6] (setting [8]); 14.2% in experiment [6] (at 50.0 µM).
Turning to `O=C(Nc1ccc([N+](=O)[O-])cc1[N+](=O)[O-])C(=O)C(C(=O)c1ccc(Cl)c(Cl)c1)C1OC(=O)c2ccccc21` (stereo not drawn), the growth inhibition in experiment [1] (setting [7]) is 27%; in experiment [1] (setting [8]), 27%; in experiment [1] (at 50.0 µM), 67%; in experiment [2] (setting [7]), 25%; in experiment [2] (setting [8]), 25%; in experiment [2] (at 50.0 µM) it was 40.9%. In addition, the growth inhibition was 22% in experiment [3] (setting [7]); 22% in experiment [3] (setting [8]); 61.8% in experiment [3] (at 50.0 µM); 30% in experiment [4] (setting [7]); 30% in experiment [4] (setting [8]); 72.3% (active) in experiment [4] (at 50.0 µM). Further, the growth inhibition is 31% in experiment [5] (setting [7]); 31% in experiment [5] (setting [8]); 53.5% in experiment [5] (at 50.0 µM); 16% in experiment [6] (setting [7]); 16% in experiment [6] (setting [8]); 39.6% in experiment [6] (at 50.0 µM).
Take `CCCCN1C(=O)C(=O)N(c2ccccc2)C1=O`: the growth inhibition in experiment [1] (setting [7]) is -6%; in experiment [1] (setting [8]), 5%; in experiment [1] (at 50.0 µM), 18.2%; in experiment [2] (setting [7]) it was -7%; in experiment [2] (setting [8]), 12%; in experiment [2] (at 50.0 µM), 32.9%. In addition, the growth inhibition was -14% in experiment [3] (setting [7]); 1% in experiment [3] (setting [8]); 8.65% in experiment [3] (at 50.0 µM); -29% in experiment [4] (setting [7]); -17% in experiment [4] (setting [8]); 73.8% (active) in experiment [4] (at 50.0 µM). The growth inhibition in experiment [5] (setting [7]) is -21%; in experiment [5] (setting [8]), 11%; in experiment [5] (at 50.0 µM), 1.55%; in experiment [6] (setting [7]), -5%; in experiment [6] (setting [8]), 15%; in experiment [6] (at 50.0 µM), 16.9%.
